Inconclusive results are not listed. Calls of active or inactive are those of the source. Calls follow the shape of the dose curve; as a rule, active = well fitted activation curve with a large enough effect in the signal ratio in the repeat runs (not every such curve was filed as active); inconclusive = weak or mixed curves, or effect the other way; inactive = flat fitted curve, though single readings scatter; the % refers to the signal ratio.
assay: qHTS assay to identify small molecule agonists of the endoplasmic reticulum stress response signaling pathway (AID 1159516); settings: ESRE-bla HeLa, ER stress beta-lactamase reporter, 5 h; series mostly up to 61 µM
How it was run: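 CellSensor ESRE-bla HeLa cells, carrying a beta-lactamase reporter driven by the ER stress response element, were plated overnight and exposed to compounds for 5 hr at 37 C. Reporter activity was read as FRET substrate fluorescence after 2 hr at room temperature.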

SMILES	outcome
Cc1ccc(NC=O)c(C)c1	inactive
CC(CN=Cc1ccccc1O)N=Cc1ccccc1O (centres undefined)	inactive
CCC(C)CCCC(C)(C)O (centres undefined)	inactive
CO[C@@H]1[C@@H](O[C@@H]2O[C@H](C)[C@@H](O[C@H]3C[C@@](C)(O)[C@@H](O)[C@H](C)O3)[C@H](N(C)C)[C@H]2O)[C@@H](CC=O)C[C@@H](C)[C@@H](O[C@@H]2CC[C@H](N(C)C)[C@@H](C)O2)/C=C/C=C/C[C@@H](C)OC(=O)C[C@H]1OC(C)=O	inactive
CC(=O)Nc1ccccc1O	inactive
CCCCOC(=O)C(C)Oc1ccc(Oc2ccc(C(F)(F)F)cn2)cc1 (centres undefined)	inactive
C=CC(O)CCCCC (centres undefined)	inactive
CC(=O)OCC(=O)[C@@]1(O)CC[C@H]2[C@@H]3CCC4=CC(=O)C=C[C@]4(C)[C@@]3(F)[C@@H](O)C[C@@]21C	inactive
O=C(O)CNc1ccccc1	inactive
O=C(Nc1ccccc1)c1cc([N+](=O)[O-])ccc1Cl	inactive
C=CC(C)CCC=C(C)C (centres undefined)	inactive
CC1=C(C)C(=O)C(CCCCC#CCCCC#CCO)=C(C)C1=O	inactive
CCCCCCCCC(=O)OCC(C)OC(=O)CCCCCCCC (centres undefined)	inactive
Cc1cc(C)n(CO)n1	inactive
OCCCO	inactive
CCCCOC(=O)CC#N	inactive
CCN(CCCCOC(=O)c1ccc(OC)c(OC)c1)C(C)Cc1ccc(OC)cc1 (centres undefined)	inactive
C[C@H](CN1CCCC1)C(=O)c1ccc(C(F)(F)F)cc1	inactive
CC(C)Oc1ccccc1O	inactive
FC1(F)C(F)(F)C(F)(F)C2(F)C(F)(C1(F)F)C(F)(F)C(F)(F)C1(F)C(F)(F)C(F)(F)C(F)(F)C(F)(F)C12F (centres undefined)	inactive

SMILES	outcome
CCCCCCCCCCCCSC#N	inactive
CNc1ccccc1	inactive
CC(C)(C(=O)O)c1ccc(C(O)CCCN2CCC(C(O)(c3ccccc3)c3ccccc3)CC2)cc1 (centres undefined)	inactive
CCCCC(CC)COCCC#N (centres undefined)	inactive
O=C1OC(=O)C2CC=CCC12 (centres undefined)	inactive
C=CCCC	inactive
C=C(C)C(=O)OCCCCCCCCCCOC(=O)C(=C)C	inactive
CC(O)CN (centres undefined)	inactive
COC(=O)C(C)(C)C	inactive
Nc1cccc2c(=O)[nH][nH]c(=O)c12	inactive
Cc1cc(N)n(-c2ccccc2)n1	inactive
CC[C@H](NC(C)C)[C@H](O)c1ccc(O)c2[nH]c(=O)ccc12	inactive
CC(O)C(C)O (centres undefined)	inactive
NC(=O)c1ccccc1C(N)=O	inactive
O=Cc1ccc(Cl)c([N+](=O)[O-])c1	inactive
O=C(OCCOCCOCCOC(=O)c1ccccc1)c1ccccc1	inactive
CCCN(C1CCN(C(=O)C2CCNCC2)CC1)[C@@H]1CCc2ccc(OC)cc2C1	inactive
CC1(C)CC(=O)CC(C)(C)N1	inactive
CO[C@@H]1COCC[C@@H]1N[C@@H]1CC[C@@](C(=O)N2CCc3ncc(C(F)(F)F)cc3C2)(C(C)C)C1	inactive

— PubChem BioAssay (Tox21)
